Source: PubChem BioAssay (EPA / NIEHS)
Records with an inconclusive call do not appear. Activity calls are given as the source filed them. How the source made its calls: active means hit-call score of the fitted dose curve at least 0.9, where 1 is the maximum; inconclusive means response in the unintended direction; inactive means score below 0.9.

Assay: IUF_NPC5_oligodendrocyte_differentiation_120hr: Leibniz Research Institute for Environmental Medicine (IUF) 120-hour Oligodendrocyte Differentiation Assay (NPC5) (AID 2284304);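 further: share of O4-positive cells among Hoechst nuclei found by CNN image analysis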
Experimental: IUF_NPC2-5 is a cell-based, multiplexed assay that uses hNPC, a human primary neural progenitor cells, with measurements taken at 72 or 120 hours after chemical dosing in a 96-well plate. Human neural progenitor cells (hNPC) are generated from human fetal brain cortex at gestational week (GW) 16-19. In the neural progenitor cell migration and differentiation assay (NPC2-5), hNPCs grown as spheres are plated on an extracellular matrix and migrate and differentiate out of the sphere core. The processes radial glia migration, neuronal and oligodendrocyte migration as well as neuronal differentiation, neuronal morphology and oligodendrocyte differentiation are studied using automated phase contrast imaging and automated fluorescence imaging in combination with high content image analysis. In parallel, the cell viability is assessed using an alamar blue viability assay and the cytotoxicity using a lactate dehydrogenase dependent membrane integrity assay.IUF_NPC5_oligodendrocyte_differentiation_120hr is one of 12 assay components measured from the IUF_NPC2-5 assay. Oligodendrocyte differentiation at 120 hr is determined as the number of all O4-positive cells in percent of the number of Hoechst-positive nuclei in the total neurosphere migration area (see IUF_NPC2a_ glia_migration_120hr) after 120 hr of migration/differentiation. Oligodendrocytes are automatically identified using a convolutional neural network (CNN) that was trained using manually annotated images of differentiated oligodendrocytes.Data from the IUF_NPC5_oligodendrocyte_differentiation_120hr component was analyzed at the endpoint IUF_NPC5_oligodendrocyte_differentiation_120hr in the positive analysis fitting direction relative to DMSO as the negative control and baseline of activity. Using a type of differentiation reporter, loss-of-signal activity can be used to understand developmental effects.
Culture protocol: After the cell expansion period the cells are cultured for up to four weeks in which they are passaged every week as described in 3.6. Between one to three days after passaging spheres at a size of 0.3 mm are picked for the test method. For the assessment of neural progenitor cell migration and differentiation, the spheres are plated on poly-D-lysine/laminin coated 96-well flat bottom plates in differentiation medium (N2) to initiate migration and differentiation. Thereby one 0.3 mm big sphere is plated in the middle of a well. The differentiation medium consists of DMEM and Ham's F12 at a ratio of 3 to 1 supplemented with 1% N2 and 1% penicillin and streptomycin. Within 5 days NPCs radially migrate out of the sphere core and differentiate into radial glia cells (nestin positive), neurons (TUBB3 positive), oligodendrocytes (O4 positive) and astrocytes (GFAP positive). Cultivation during the test method is performed at 37C and 5% CO2 at a ph of 7.2-7.6.Exposure: 0.3 mm big hNPC are plated in the already prepared test conditions. Exposure starts at day 0 of differentiation and is continued over five days of differentiation until the experiment is terminated. Cells are fed with fresh medium at day 3 of differentiation. Therefore, half of the test condition solution (e.g. solvent control or compound dilution) is replaced by freshly prepared test condition solution.Test Method: Migration distance and cytotoxicity is determined after 72 hours based on brightfield images of each well. The assay is terminated by the assessment of cell viability and cytotoxicity as well as cell fixation after 120 h. Immunocytochemistry is performed for Hoechst positive nuclei, TUBB3 positive neurons and O4 positive oligodendrocytes. On the ICC images, migration after 120 hours, neuronal and oligodendrocyte number, neuronal morphology and neuron/oligodendrocyte specific migration is assessed. immunocytochemical staining (ICC) generates an image for each sphere. […]

SMILES	AC50	outcome
BrC1CC(Br)CC(Br)CC(Br)CC(Br)CC(Br)C1 (stereo unspecified)	856 nM (active)	
CCCCCC=C(C)C(CC)CCO (stereo unspecified)		inactive
CCCCCC(C)(CC)C(=O)NC (stereo unspecified)		inactive
C[C@@H]1CCO[C@H]2Cn3cc(C(=O)NCc4ccc(F)cc4F)c(=O)c(O)c3C(=O)N12		inactive
C[C@@H]1CC[C@@H](C(C)(C)O)[C@H](O)C1		inactive
O=C1CC2(CCCC2)CC(=O)N1CCCCN1CCN(c2ncccn2)CC1		inactive
CC(CNC(=S)[S-])NC(=S)[S-].[Zn+2] (stereo unspecified)		inactive
CC(=O)OC/N=[N+](\C)[O-]		inactive
CC(=O)N[C@@H](CC(=O)O)C(=O)O		inactive
CN(C)CCCn1cc(C2=C(c3c[nH]c4ccccc34)C(=O)NC2=O)c2ccccc21	746 nM (active)	
CCc1ccccc1		inactive
